# Data from PubChem BioAssay (EPA / NIEHS).
# Active and inactive are the calls of the source. How the source made its calls: active means hit-call score of the fitted dose curve at least 0.9, where 1 is the maximum; inactive means score below 0.9.
# Target: Paired box protein Pax-6 (Homo sapiens) (UniProt P26367)
# Test: ATG_Pax6_CIS: Attagene CIS-FACTORIAL HepG2 Assay for human Paired Box 6 (PAX6) (AID 2282956)
# Details: HepG2 CIS-FACTORIAL PAX6 reporter transcription, RNA readout; actives raise or lower the signal
# In short: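 Readout: reporter transcript fluorescence after RT-PCR and capillary electrophoresis. Cells: HepG2, transiently transfected with cis-regulated MRTUs. Exposure 24 h. Gain or loss of signal fitted bidirectionally relative to DMSO.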
# Chain of Paired box protein Pax-6 (Homo sapiens) (P26367 whole entry, looked up): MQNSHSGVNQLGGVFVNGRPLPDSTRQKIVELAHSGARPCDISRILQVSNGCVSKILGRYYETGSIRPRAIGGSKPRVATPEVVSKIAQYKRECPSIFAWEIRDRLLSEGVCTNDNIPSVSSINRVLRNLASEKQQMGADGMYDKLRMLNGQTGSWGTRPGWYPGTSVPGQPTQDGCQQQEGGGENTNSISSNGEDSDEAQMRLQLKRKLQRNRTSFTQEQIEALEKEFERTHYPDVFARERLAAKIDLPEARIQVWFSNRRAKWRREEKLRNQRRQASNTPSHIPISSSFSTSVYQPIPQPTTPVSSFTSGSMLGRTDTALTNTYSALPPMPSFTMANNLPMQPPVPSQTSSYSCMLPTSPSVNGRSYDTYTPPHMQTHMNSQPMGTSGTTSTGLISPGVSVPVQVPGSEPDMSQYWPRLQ
SMILES,outcome,AC50
COc1ccc(C(=O)Nc2nc3ccccc3c(NCc3ccccc3)c2C#N)cc1,inactive,–
CN(C)C(=O)NC1(c2ccccc2)CCN(CCC[C@]2(c3ccc(Cl)c(Cl)c3)CCCN(C(=O)c3ccccc3)C2)CC1,–,4.94 µM (active)
CC(C)COC(=O)CCCCC(=O)OCC(C)C,inactive,–
CC(C)c1cccc(C(C)C)c1,inactive,–
Cc1cc(SC2=C(O)C[C@@](CCc3ccc(N)cc3)(C(C)C)OC2=O)c(C(C)(C)C)cc1CO,inactive,–
Oc1ccccc1O,inactive,–
O=C1O[C@H]([C@H](O)CO)C(O)=C1O,inactive,–
CN(C)C(=O)NC1(c2ccccc2)CCN(CC[C@@]2(c3ccc(F)c(F)c3)CN(C(=O)c3ccccc3)CCO2)CC1,inactive,–
C=CCCCCCCCCCCCC,inactive,–
O=C(NS(=O)(=O)/C=C/c1cccs1)c1ccc(F)cc1Br,inactive,–
CC1(C)C(=O)NC(=O)N1CO,inactive,–
CCC(C)N(C)C(=O)c1cc2ccccc2c(-c2ccccc2Cl)n1 (stereo not given),–,63 µM (active)
CC(C)NCC(O)c1ccc(O)c(O)c1 (stereo not given),inactive,–
O=C1CCCCC1,inactive,–
O=C(O)c1[nH]n(-c2ccc(S(=O)(=O)O)cc2)c(=O)c1N=Nc1ccc(S(=O)(=O)O)cc1,inactive,–
CCCC[C@H]1CN(CC2CCOCC2)C(=O)OC12CCN(C1(C)CCN(C(=O)c3c(C)ncnc3C)CC1)CC2,inactive,–
NC=O,inactive,–
CCCCCCCC(=O)OC,inactive,–
Cc1ccc(-c2cc(C(F)(F)F)nn2-c2ccc(S(N)(=O)=O)cc2)cc1,inactive,–
CC(COCC(C)OC(=O)c1ccccc1)OC(=O)c1ccccc1 (stereo not given),inactive,–
